Assay results reported in ChEMBL document CHEMBL4513216, “Probing the Open Global Health Chemical Diversity Library for Multistage-Active Starting Points for Next-Generation Antimalarials” (ACS Infect Dis, 2020).
The campaign covered roughly 68,000 compounds. About 2,700 (4%) showed an effect of 50% or more. This is one part of a sample in which strong results are shown more often than they occur.

system: Plasmodium berghei; assay: Screen against P. berghei liver stage (PbLuc), transformed with Luciferase, at 2uM; type: functional, HepG2; conditions: tested at 2 uM

| SMILES | INHIBITION [%] |
| --- | --- |
| Cc1nnc(CNC(C)c2cc(C)c(F)c(C)c2)s1 (centres undefined) | 31.51 |
| Cn1nc(COc2cncnc2)c2c1CCN(Cc1ccco1)C2 | 8.36 |
| O=C(NCC1(O)CCSCC1)c1ccoc1 | 53.61 |
| Cc1ncsc1CCN(C)C(=O)C(c1cccnc1)N1CCOCC1 (centres undefined) | -13.13 |
| CCN(Cc1cccc2c1OCO2)C(=O)NCc1ccccn1 | -5.39 |
| COCc1nnc(-c2cccc(C(=O)OC(C)C)c2)o1 | 33.9 |
| Cn1cc(S(=O)(=O)NCc2ccsc2)cn1 | -18.65 |
| COCC1CC2(CCN(Cc3ccccn3)CC2)CN1c1ncccn1 (centres undefined) | -23.78 |
| OCCN1CCN(Cc2coc(-c3cccc(F)c3)n2)CC1 | 45.83 |
| Cc1cccnc1CN1CCN(C(=O)CCn2ccc(=O)[nH]c2=O)CC1 | 35.88 |
| COc1ccc(C(=O)NCCN2CCC(c3cccs3)CC2)cc1OC | 66.04 |
| CC(C)C(NC(=O)c1ccc(Cl)cc1Cl)C(=O)Nc1ccn(C)n1 (centres undefined) | 42.76 |
| O=C1COC2(COCCN(Cc3cccnc3)C2)CN1c1ccccc1 (centres undefined) | -43.73 |
| NC1CC(C(F)(F)F)=NC=C1c1ccccc1 (centres undefined) | 25.93 |
| Cc1ccc(NS(=O)(=O)c2cc3c(c(C(=O)O)c2)OCCO3)cc1C | -19.1 |
| CCN1CCC2(COCc3c(C)nc(N4CCOCC4)nc32)C1 (centres undefined) | -9.91 |
| COCCN1CC[C@]2(CN(Cc3cccnc3)C[C@H]2C)C1=O | 49.07 |
| O=C(Nc1ccc(-c2csnn2)cc1)N1CCC(N2CCCC2)C1 (centres undefined) | -55.13 |
| CCN(Cc1cc(F)c(OC)c(Cl)c1)Cc1noc(CC(C)C)n1 | 71.91 |
| CC(=O)N1CCCN(C(=O)NCc2cc[nH]n2)CC1 | -27.69 |
| CC(C)c1nnc2n1CCN(C(=O)c1cc3cc(F)ccc3[nH]1)C2 | 31.57 |
| CNC(=O)c1ccc(C(=O)N2CCCCC2Cn2cc(C)cn2)cn1 (centres undefined) | 61.96 |
| Cc1nc(C)n(CC2CCCCN2CC(=O)NC(C2CC2)C2CC2)n1 (centres undefined) | 17.75 |

| SMILES | INHIBITION [%] |
| --- | --- |
| COc1c(CNC(C)C(=O)NC2CCCC2)c(C)nn1C (centres undefined) | 60.34 |
| CC(=O)c1ccc(F)cc1-c1cc(NCCO)nc2[nH]ccc12 | 6.85 |
| Cn1cc(C2CCCN2C(=O)CCCOCc2ccccc2)cn1 (centres undefined) | -3.9 |
| O=C(Cn1nc(C(F)(F)F)c(Br)c1C1CC1)N1CCOCC1 | 6.33 |
| Cc1nc(-c2cccnc2)ncc1C(=O)N1CCCCC(N)C1 (centres undefined) | 6.22 |
| CCc1nc(CN2CCN(C(=O)CCc3ccccc3)CC2)cs1 | 36.32 |
| Cc1noc(C2CCN(C(C)c3nc(C(C)(C)C)no3)CC2)n1 (centres undefined) | 11.42 |
| Cc1cc(N2CCN(c3ccc(=O)[nH]n3)CC2)nc(-c2ccncc2)n1 | -2.96 |
| Cc1nc(C)n(CC2CCCN2CC(=O)Nc2cc(C)on2)n1 (centres undefined) | -1.02 |
| COCCN1CCC2(CC1)CN(C(=O)c1ccco1)CCO2 | 45.22 |
| CC(C)(C)NC[C@@H]1CCC[C@@H]2CN(Cc3csnn3)C[C@@H]21 | -21.74 |
| CN(C)C(=O)c1csc(-c2ccoc2)n1 | 38.83 |
| OCc1ccc(-c2c(-c3ccccc3)ncn2CCN2CCOCC2)o1 | -23.34 |
| O=C(NS(=O)(=O)c1cc(Cl)ccc1Cl)c1cccc2c1OCCO2 | -55.23 |
| Cc1ccc(NC(=O)[C@H]2C[C@H](C(=O)O)CN(CC3CC3)C2)cn1 | 38.15 |
| CC(C)c1cc(NC2CCN(C(=O)N3CCCC3)CC2)ncn1 | 52.98 |
| Cc1cc(N2CCN(Cc3ccccc3)CC(O)C2)nc(N)n1 (centres undefined) | 24.44 |
| Cn1ncc(C(=O)O)c1C(=O)Nc1nc2ccc(Br)cc2s1 | 3.27 |
| CC(C)(C)OC(=O)NCC1CCCCN1Cc1ccccn1 (centres undefined) | -43.28 |
| COc1cc(NCc2ncc[nH]2)ccc1Br | 44.23 |
| CC1Oc2c(cccc2C(=O)N2CCN(CC(C)(C)O)CC2)NC1=O (centres undefined) | -34.12 |
| Cc1cnc(-c2nc(-c3cccc(CN4CCOCC4)c3)no2)cn1 | 15.74 |
| CC(C)c1cc(NC(CO)CO)n2nccc2n1 | 20.14 |

| SMILES | INHIBITION [%] |
| --- | --- |
| Cc1cccc(COC[C@@H]2CC[C@H]3[C@H](CCN3C(=O)CC3CC3)O2)n1 | 51.72 |
| Cc1cc(NC(=O)CN2CCn3c(nnc3C3CC3)C2)on1 | 17.12 |
| Cn1nc2c(cc1=O)CN(Cc1nc(-c3ccccn3)no1)CC2 | 50.75 |
| O=C(c1ccoc1)N1CCO[C@]2(CCC[C@@H]2COCc2ccncc2)C1 | 35.48 |
| CC(CC(=O)Nc1ncn(CC(=O)NCc2ccccc2)n1)C1CC1 (centres undefined) | -1.21 |
| CC(C)c1cc(C(=O)N2CCc3nc(C4CCCN4)ncc3C2)cs1 (centres undefined) | 67.83 |
| CCn1cc(S(=O)(=O)N2CCC(C3CCCCN(C)C3=O)CC2)c(C)n1 (centres undefined) | -12.21 |
| Cc1ccc(C(=O)N(Cc2ccccc2F)C2CC2)c(=O)[nH]1 | -2.23 |
| O=C(C1CC1)N1CCN(c2ccc(-n3cncn3)nn2)CC1 | 42.14 |
| CN(C)C(=O)CN1C[C@H]2CC[C@@H](C1)N(Cc1c(F)cccc1Cl)C2 | 41.05 |
| O=C(O)CCn1ccc(=O)c2cc(F)ccc21 | 55.73 |
| c1cnc(-c2nn3c(CN4CCCCC4)nnc3s2)cn1 | 7.91 |
| CS(=O)(=O)NC[C@@H]1OC[C@H]2CN(C(=O)c3ccccc3)CC[C@H]21 | 39.18 |
| CCCNC(=O)C(C)n1nc(-c2ccc(C)o2)cc(N)c1=O (centres undefined) | 0.86 |
| CN1CCCN(C(=O)c2cccc(S(=O)(=O)NCC3(C)COC3)c2)CC1 | -35.07 |
| CN(C)CCCC(=O)NC1CC(C)(C)Cc2nc(C(C)(C)C)ncc21 (centres undefined) | 35.56 |
| COc1ccccc1N1CCN(C(=O)c2ccoc2)CC1 | -2.44 |
| COCC1CC2(CCN(S(=O)(=O)C3CC3)CC2)CN1c1ncccn1 (centres undefined) | 15.39 |
| COCCCN1CCN(C(=O)C(c2cccc(F)c2)N(C)C)CC1 (centres undefined) | 60.13 |
| CN(C)C(=O)CCC[S+]([O-])Cc1ccc(Cl)c(Cl)c1 (centres undefined) | -32.8 |
| CCC(CNC(=O)CCn1cncn1)N1CCc2ccccc2C1 (centres undefined) | 60 |
| CC(c1ccncc1)n1cc2nc(N(C)C)[nH]cc-2c1=O (centres undefined) | 20.82 |
| CCCS(=O)(=O)NCC1OCCc2cn(CC3CCOCC3)nc21 (centres undefined) | 12.95 |
